We go through 60 compounds from PubChem BioAssay AID449762 (Southern Research Specialized Biocontainment Screening …, 2010).

Each structure is given as a SMILES string. Hit rate of the full screen: of about 330,000 compounds, about 1,900 (0.58%) were called active. Another 4% or so got no clear call; they are omitted. No stated cut-off is given here; in the data, inconclusive means inhibition above about 70% without an active follow-up result; inactive means below that. The list is a sample of the results. Entries with a potency or affinity are not part of this list.

The test can be described thus: M. tuberculosis growth inhibition, HTS (AID 449762).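 Further: bacterial growth assessed after seven days of incubation.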 To be noted: M. tuberculosis H37Rv growth inhibition, 7H9 media; at 25 µM; stronger effect = higher value.
As for `COc1ccccc1N(CC(=O)NC(C)(C)C)C(=O)CCC(=O)Nc1nccs1`, the inhibition (usually the drop in the measured response relative to a control, in per cent) is -0.5% (inactive). `CC1(CCc2ccccc2)NC(=O)N(CC(=O)Nc2ccc(S(N)(=O)=O)cc2)C1=O` (stereo not given): the inhibition was 0.35% (inactive). Under `CNC[C@@H](C)NC[C@@H](Cc1ccccc1)NCCc1ccccc1` stands 1.77% (inactive); under `NC[C@H](Cc1ccccc1)NCCCCC1CCCCC1`, -8.88% (inactive). Under `COc1cccc(NC(=O)COC(=O)c2ccccc2SCC(=O)N2CCCC2)c1` stands 5.04% (inactive); under `Cc1cc(=O)[nH]c(Nc2cccc(Cl)c2C)n1`, 1.14% (inactive). On to `O=C(NS(=O)(=O)c1ccccc1Cl)c1ccc[nH]1`, for which the inhibition is 2.54% (inactive). As for `CCOc1ccc(C(C)NC(=O)Cc2ccccc2)cc1OCC` (stereo not given), the figure is -8.29% (inactive); as for `OCCN1CCN(c2nc(NCc3ccco3)c3ccccc3n2)CC1`, -0.19% (inactive). Under `OCCNc1nc(N2CCN(Cc3ccccc3)CC2)nc2ccccc12` stands 5.92% (inactive); under `CCc1cccc(CC)c1NC(=O)CSc1nc2ccc(N3C(=O)C4C5C=CC(C5)C4C3=O)cc2s1` (stereo not given), -11% (inactive); under `CCc1cccc(CC)c1NC(=O)CSc1nc2ccc(N3C(=O)C4C(C3=O)[C@H]3C=C[C@@H]4C3)cc2s1` (stereo not given in full), -9.69% (inactive). Consider `COc1cc(C(=O)Nc2cccc(S(=O)(=O)NCc3ccco3)c2)cc(OC)c1OC`, for which the inhibition is 0.68% (inactive).

Turning to `COc1ccc(CCC(C)NC(=O)CCc2ccccc2)c(OC)c1` (stereo not given), the inhibition is 4.05% (inactive). As for `COc1cc(/C=N/NC(=O)c2cc3ccccc3cc2O)ccc1OCCN1CCCCC1`, the figure is 9.28% (inactive). Under `COc1cc(/C=N/NC(=O)c2csc3c2CCCC3)ccc1OCCN1CCOCC1` stands -0.72% (inactive); under `COc1ccccc1CNC(=O)CN1CCN(S(=O)(=O)c2cccs2)CC1`, -5.5% (inactive); under `CSCCC(NS(=O)(=O)c1ccc(Cl)cc1)C(=O)OCC(=O)NC1CCCCC1` (stereo not given), 1.43% (inactive). Under `COc1ccc(NC2=NC(C)(C)CS2)cc1` stands -0.92% (inactive); under `Cc1ccc(C(=O)CCNc2ccc(Br)cc2)o1`, -5.24% (inactive). On to `Cc1ccc(C(=O)CNc2ccc(Br)cc2)cc1`, for which the inhibition was 2.6% (inactive). On to `CC12CCC(C(=O)Nc3cccc4ccccc34)(C1Br)C2(C)C` (stereo not given), for which the inhibition is 5.17% (inactive). With `CCOc1ccc(-c2cnc(SCC(N)=O)nc2N)cc1`, the inhibition was 62.7% (inactive). As for `CCCCOc1ccc(-c2nc(SCC(N)=O)n[nH]2)cc1`, the figure is 48.6% (inactive); as for `CCC1(c2ccc(F)cc2)NC(=O)N(CC(=O)N2c3ccccc3NC(=O)C2(C)C)C1=O` (stereo not given), 1.45% (inactive).

In the case of `CCOc1ccc(-n2c(Cc3ccccc3)nnc2SCc2c(C)noc2C)cc1`, the inhibition is -5.75% (inactive). Regarding `Oc1ccc(-c2nc3ccc4ccccc4c3c3c2CCC3)cc1O`, the inhibition is -2.27% (inactive). Under `COc1cc(-c2nc3ccc4ccccc4c3c3c2CCC3)ccc1O` stands -4% (inactive); under `Cc1ccccc1NC(=O)CN1C(=O)NC2(CCc3ccccc32)C1=O` (stereo not given), 8.44% (inactive); under `Oc1ccc(Nc2ccnc3cc(Cl)ccc23)cc1`, 7.94% (inactive). As for `CC/C(=N\Nc1ccnc2cc(Cl)ccc12)c1ccc(O)cc1`, the figure is 9.75% (inactive); as for `Clc1ccc2c(NNc3ccccc3Cl)ccnc2c1`, 64.1% (inactive).

For `C/C(=N/Nc1ccnc2cc(Cl)ccc12)c1ccc(N)cc1`, the inhibition is -2.9% (inactive).

Consider `COc1ccc(OC2C(=O)N(Cc3ccc(F)cc3)C2c2cc(OC)c(OC)c(OC)c2)cc1` (stereo not given), for which the inhibition was 20.5% (inactive). Under `COc1ccc(S(=O)(=O)Cc2ccc(C(=O)NC3CCC(C)CC3)o2)cc1` (stereo not given) stands 1.75% (inactive). Under `Cc1ccc(C(=O)CSc2nnc3n2CCCCC3)s1` stands -7.99% (inactive). As for `COCCCNC(=O)Nc1ccc2c(c1)N(C)C(=O)CS2`, the figure is 1.24% (inactive); as for `O=C(CN(CCc1ccccc1)C(=O)CNS(=O)(=O)c1ccc(F)cc1)NCc1ccco1`, 1.92% (inactive); as for `CCCCN1CCNC[C@@H]1c1ccccc1`, -9.81% (inactive). For `CCOC1OC(=O)C(Cl)=C1Nc1ccc(C)cc1C` (stereo not given), the inhibition was 9.67% (inactive).

`CCOC1OC(=O)C(Cl)=C1Nc1cc(C)ccc1C` (stereo not given): the inhibition was -3.33% (inactive). For the compound `Cc1ccc(NC(=O)C2CCN(C(=O)[C@@H]3Cc4ccccc4CN3)CC2)cc1`, the inhibition was 9.95% (inactive). For the compound `O=C(COC(=O)c1cc2ccccc2oc1=O)Nc1cccc(S(=O)(=O)N2CCCCCC2)c1`, the inhibition is -4.32% (inactive). As for `CCOC(=O)Cc1csc(NC(=O)CSc2nnnn2-c2ccc(F)cc2)n1`, the figure is -5.86% (inactive); as for `CCc1nnc(NC(=O)CN2C(=O)NC3(CC(C)CC(C)(C)C3)C2=O)s1` (stereo not given), -0.6% (inactive).

As for `CCOC(=O)c1sc(NC(=O)CN2C(=O)NC3(CC(C)CC(C)(C)C3)C2=O)c(C(=O)OCC)c1C` (stereo not given), the inhibition is 5.68% (inactive). As for `CSCC[C@H](NC(=O)c1cccc(S(=O)(=O)N2CCN(C)CC2)c1)c1nc2ccccc2[nH]1`, the figure is -7.51% (inactive). As to `CC(C(=O)Nc1ccc2c(c1)OCCO2)n1nnc(-c2ccccc2)n1` (stereo not given), the inhibition was 0.15% (inactive). For `Cc1nc(C)c(CCNC(=O)c2ccccc2Br)s1`, the inhibition is -5.7% (inactive). Under `S=C(Nc1ccccc1)NC1CCN(Cc2ccccc2)CC1` stands -9.83% (inactive). Under `O=C(NCCc1ccccc1)C(=O)NN=C1CCCC1` stands -3.67% (inactive).

Consider `S=C(NC1CCCCC1)N1CCN(Cc2ccccc2)CC1`, for which the inhibition is -15.7% (inactive). As for `CC1CCCC/C1=N\NC(=S)Nc1ccccc1` (stereo not given), the figure is 0.51% (inactive); as for `Cc1ccc(NC(=S)N/N=C2\CCCCC2C)cc1` (stereo not given), 5.06% (inactive); as for `O=C(CC(=O)NN=C1CCCC1)NCCc1ccccc1`, 4.48% (inactive). Under `Cc1cccc(C)c1NC(=S)NCCc1ccccn1` stands 3.14% (inactive); under `CC1(C)C[C@H](O)[C@@]23C[C@@H](OC2=O)[C@]2(C)C(=CCC4[C@@]5(C)CC[C@H](O)C(C)(C)C5CC[C@]42C)[C@@H]3C1` (stereo not given in full), 3.65% (inactive); under `CCOC(=O)c1cc(CC)sc1NC(=O)COC(=O)C1CCC1`, -15.8% (inactive).

On to `Cc1cccc(C)c1NC(=O)CN1N=NC2C(=O)N(c3cccc(Cl)c3)C(=O)C21` (stereo not given), for which the inhibition is 2.55% (inactive). As to `CN(C)S(=O)(=O)c1cccc(NC(=O)CSc2nc3ccccc3[nH]2)c1`, the inhibition was -2.08% (inactive).
